In PubChem BioAssay (NCATS):
Results filed as inconclusive are left out. Activity calls are given as the source filed them. Unless noted, calls follow the shape of the dose curve; as a rule, active = well fitted curve in the direction sought with a large enough effect; inconclusive = small, poorly fitted or top-dose-only effect, or another doubt; inactive = no such curve, though single readings can be large; an effect the other way counts as inactive or inconclusive.

What was measured:
[1] = Cell Viability - BJ (AID 421; calls by dose curve;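 also: potency is read from the fitted curve at half-maximal effect; cells exposed to compound for 40 hours at 37 °C before readout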); conditions: BJ fibroblast viability, qHTS
How it was run: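 Luminescent ATP signal (CellTiter-Glo, 20 min at room temperature) served as the read-out of viable BJ cells after 40 hours of compound treatment. Responses were scaled between DMSO and 100 uM tamoxifen, and AC50 values were obtained by Hill modeling.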

[2] = Cell Viability - Jurkat (AID 426;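 active = dose-dependent loss of cell ATP signal giving a full or clear fitted curve, ranked by lower potency value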;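 also: potency is read from the fitted curve at half-maximal effect; cells exposed to compound for 40 hours at 37 °C before ATP read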); conditions: qHTS
How it was run: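 Seed 5000 Jurkat E6-1 cells/well; add compound; incubate 40 hr at 37 °C; add CellTiter-Glo; wait 20 min at room temperature; read luminescence. Fit concentration-response with Hill equation for AC50.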

[3] = Cell Viability - Hek293 (AID 427;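 active = compounds whose dose-response curve shows a full or clear partial loss of cell viability, called from curve shape rather than a numeric limit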;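 also: potency is read from the fitted curve at half-maximal effect; cells exposed to compound for 40 hours at 37 °C before reading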); conditions: qHTS
How it was run: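 Luminescent ATP read-out (CellTiter-Glo, 20 min RT) after 40 hr compound exposure at 37 °C in complete medium. Signal normalized to DMSO (basal) and 100 uM tamoxifen (100% inhibition); concentration-response fitted with the standard Hill equation to give AC50.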

[4] = Cell Viability - HepG2 (AID 433; calls by dose curve;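 also: potency is read from the fitted curve at half-maximal effect; potency for ATP loss meaning cytotoxicity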); conditions: qHTS
How it was run: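 HepG2 hepatocellular carcinoma cells (1500/well) were treated with compounds for 40 h at 37 °C in complete medium; intracellular ATP was read by CellTiter-Glo luminescence. Data were normalized to DMSO and 100 uM tamoxifen, and AC50 came from Hill fits.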

[5] = Cell Viability - MRC5 (AID 434; calls by dose curve;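 also: potency is read from the fitted curve at half-maximal effect; potency reflects cytotoxicity seen as loss of intracellular ATP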); conditions: MRC5 lung fibroblast viability, qHTS
How it was run: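 MRC5 normal human lung fibroblasts (1500/well) were treated with compounds for 40 hr at 37 °C in complete medium, and viable cells were measured as intracellular ATP by CellTiter-Glo luminescence. AC50 came from Hill fits, normalized to DMSO and 100 uM tamoxifen.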

[6] = Cell Viability - SK-N-SH (AID 435; calls by dose curve;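 also: potency is read from the fitted curve at half-maximal effect; compound exposure lasted 40 h at 37 °C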); conditions: SK-N-SH neuroblastoma cell viability qHTS
How it was run: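 SK-N-SH human neuroblastoma cells (1500/well) were exposed to compounds in complete medium for 40 h at 37 °C, and intracellular ATP was then measured by CellTiter-Glo luminescence. AC50 was taken from Hill fits, normalized to DMSO and 100 uM tamoxifen.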

[7] = target: Mitogen-activated protein kinase 10 (Mus musculus) (UniProt Q61831); assay: JNK3 AlphaScreen Assay (AID 530; active = well fitted curve in either direction with a large enough effect, not every such curve was filed as active;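 also: kinase came from lysate of stimulated human HepG2 cells; signal reports phosphorylation of biotinylated GST-cJun 1-79 at Ser73 with 10 µM ATP; % is scaled to controls: 0 for no effect and ±100 for the full control effect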); conditions: JNK3 lysate, c-Jun phosphorylation; series mostly up to 57.1 µM
How it was run: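 JNK3 came from HepG2 lysates pre-activated with IL-1beta and TNF-alpha and phosphorylated biotinylated GST-cJun (1-79) at 10 uM ATP, pH 7.6, room temperature. Compounds were titrated. AlphaScreen signal used anti-phospho-cJun (Ser73) antibody.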

[8] = Cell Viability - N2a (AID 540); conditions: N2a mouse neuroblastoma cell viability; activity change, negative = cytotoxicity: at 92.2 µM (top of the series);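 also: plate controls were DMSO alone for no effect and tamoxifen control for full effect; nearly all actives have a fitted effect of over 45% in size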
How it was run: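 First, 1500 N2a cells per well incubate 5 hr at 37 °C; next, compounds are added and incubated 40 hr at 37 °C; finally CellTiter-Glo is added and luminescence read after 20 min, with AC50 derived by Hill modeling.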

[9] = Cell Viability - NIH 3T3 (AID 541); conditions: NIH 3T3 cell viability, qHTS; activity change, negative = cytotoxicity: at 92.2 µM (top of the series);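 also: plate controls were DMSO alone for no effect and tamoxifen positive control for full effect; nearly all actives have a fitted effect of over 25% in size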
How it was run: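 AC50 values reflect concentration-dependent loss of intracellular ATP in NIH 3T3 cells after 40 hr treatment in complete culture medium, quantified by luciferase-based luminescence.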

[10] = Cell Viability - HUV-EC-C (AID 542); conditions: HUV-EC-C endothelial cell viability, qHTS; series mostly up to 92.2 µM; also: % is scaled to controls: 0 for no effect and ±100 for the full control effect; nearly all actives have a fitted effect of over 35% in size
How it was run: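 Decrease in cellular ATP, quantified by luciferase luminescence, reflects toxicity in normal human vascular endothelial HUV-EC-C cells given compound for 40 hr in complete culture medium. Values are AC50s from concentration-response curves.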

[11] = Cell Viability - H-4-II-E (AID 543); conditions: H-4-II-E rat hepatoma viability; series mostly up to 92.2 µM; also: % is scaled to controls: 0 for no effect and ±100 for the full control effect; nearly all actives have a fitted effect of over 35% in size
How it was run: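 Here, cytotoxicity is measured in the rat hepatoma line H-4-II-E as loss of intracellular ATP after 40 hr compound treatment, detected by luciferase luminescence.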

[12] = Cell Viability - SH-SY5Y (AID 544); conditions: SH-SY5Y neuroblastoma cell viability; viability change, negative = cytotoxic: at 92.2 µM (top of the series); also: nearly all actives have a fitted effect of over 55% in size
How it was run: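 Cytotoxicity is scored as a concentration-dependent fall in intracellular ATP in human SH-SY5Y cells treated 40 hr in complete culture medium. Potency is expressed as AC50 from a Hill equation fit.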

[13] = Cell Viability - Mesenchymal (AID 546); conditions: mesenchymal cells viability, qHTS; series mostly up to 91.7 µM;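 also: cells exposed to compound for 40 hours before reading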
How it was run: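 Normal human renal glomerulus-derived kidney mesenchymal cells, 1000 per well in complete medium, were treated with compounds for 40 hr at 37 °C. Viability was read as intracellular ATP by CellTiter-Glo luminescence; AC50 values came from Hill-equation fits of qHTS concentration-response data.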

[14] = Cellular Toxicity (caspase-3) HepG2 (AID 654); conditions: HepG2 caspase-3 activation, luminescence; series mostly up to 92.2 µM;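 also: cells exposed to compound for 16 hours before reading; 0% = DMSO alone and 100% = caspase signal from 100 µM tamoxifen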
How it was run: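 qHTS, HepG2, 1500 cells/well, complete medium; cpd 16 h 37 °C; Caspase-Glo 3/7, 20 min RT; lum. Norm: DMSO vs 100 uM tamoxifen; AC50 Hill fit.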

[15] = Cellular Toxicity (caspase-3) Jurkat (AID 655); conditions: Jurkat caspase-3 activation, luminescence; caspase-3 activation: at 92.2 µM (top of the series), DMSO = 0%, tamoxifen = 100%;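 also: cells exposed to compound for 16 h at 37 °C before reading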
How it was run: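 Jurkat cells (5000/well) in complete medium were treated with compounds for 16 hr at 37 °C, then Caspase-Glo 3/7 luminescence was read after 20 min at room temperature. Data normalized to DMSO (basal) and 100 uM tamoxifen (100%); AC50 from Hill fit.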

[16] = Cellular Toxicity (caspase-3) HUV-EC-C (AID 656); conditions: HUV-EC-C cells, caspase-3 activation (apoptosis), vehicle = 0, 100 µM tamoxifen = 100%; series mostly up to 92.2 µM
How it was run: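 HUV-EC-C endothelial cells, 1000/well, were pre-incubated 5 hr at 37°C, then exposed to compounds for 16 hr at 37°C. Caspase-Glo 3/7 luminescence was read after 20 min at room temperature. AC50 came from Hill fits, normalized to DMSO and 100 uM tamoxifen.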

[17] = Cellular Toxicity (caspase-3) SHSY5Y (AID 657); conditions: SH-SY5Y caspase-3 activation, DMSO zero, 10 µM staurosporine = 100%; series mostly up to 91.7 µM
How it was run: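 SH-SY5Y human neuroblastoma cells (1500/well) were treated with compounds for 16 h at 37 °C, then Caspase-Glo 3/7 luminescence was read after 1 h at room temperature. Data normalized to DMSO and 10 uM staurosporine; AC50 from Hill fits.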

[18] = Cellular Toxicity (caspase-3) BJ (AID 658); conditions: BJ fibroblasts, luminescence, normalized: DMSO 0%, staurosporine 100%; series mostly up to 91.7 µM
How it was run: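 Luminescent aminoluciferin-substrate cleavage reports caspase 3/7 activity in normal human BJ fibroblasts after 16 hr compound exposure at 37 °C. Normalized to DMSO (basal) and 10 uM staurosporine (100%); AC50 from Hill fit of concentration-response.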

[19] = Cellular Toxicity (caspase-3) MRC-5 (AID 659); conditions: MRC-5 cells, luminescence, normalized: DMSO 0%, 10 µM staurosporine 100%; series mostly up to 91.7 µM
How it was run: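 Luminescence from caspase-cleaved aminoluciferin substrate (Caspase-Glo 3/7, 1 hr RT) reports caspase 3/7 activity in MRC-5 lung fibroblasts after 16 hr compound exposure. Normalized to DMSO basal and 10 uM staurosporine as 100%; AC50 from Hill fits.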

[20] = Cell Viability - Renal Proximal Tubule (AID 545); conditions: renal proximal tubule cells viability, primary cells of rat origin; series mostly up to 91.7 µM; also: nearly all actives have a fitted effect of over 40% in size
How it was run: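 Primary rat renal proximal tubule cells (1000/well) were treated with compounds for 40 hr at 37 °C in complete medium. Intracellular ATP was measured by CellTiter-Glo luminescence, and AC50 values came from Hill-equation fits of concentration-response data.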

CCCCC(=O)N(C)C
inactive: Potency [1] > 92 µM | Potency [2] > 92 µM | Potency [3] > 92 µM | Potency [4] > 92 µM | Potency [5] > 92 µM | Potency [6] > 92 µM | outcome [7] | activity change, negative = cytotoxicity [8] -2.03% | Potency [9] | Potency [10] | Potency [11] | Potency [12] | Potency [13] | Potency [14] | caspase-3 activation [15] -0.841% | outcome [16] | outcome [17] | outcome [18] | outcome [19]

O=C(O)c1ccc(Cl)cc1Cl
inactive: Potency [1] > 92 µM | Potency [2] > 92 µM | Potency [3] > 92 µM | Potency [4] > 92 µM | Potency [5] > 92 µM | Potency [6] > 92 µM | outcome [7] | activity change, negative = cytotoxicity [8] 7.33% | Potency [9] | Potency [10] | Potency [11] | Potency [12] | Potency [20] | caspase-3 activation [15] -1.11% | outcome [16] | outcome [17] | outcome [18] | outcome [19]

CC=O
inactive: Potency [1] > 92 µM | Potency [2] > 92 µM | Potency [3] > 92 µM | Potency [4] > 92 µM | Potency [5] > 92 µM | Potency [6] > 92 µM | outcome [7] | activity change, negative = cytotoxicity [8] 1.14% | Potency [9] | Potency [10] | Potency [11] | Potency [12] | Potency [20] | Potency [14] | caspase-3 activation [15] -1.03% | outcome [16] | outcome [17] | outcome [18] | outcome [19]

CCCOCC(C)O (centres undefined)
inactive: Potency [1] > 92 µM | Potency [2] > 92 µM | Potency [3] > 92 µM | Potency [4] > 92 µM | Potency [5] > 92 µM | Potency [6] > 92 µM | outcome [7] | activity change, negative = cytotoxicity [8] -5.54% | Potency [9] | Potency [10] | Potency [11] | Potency [20] | Potency [13] | Potency [14] | caspase-3 activation [15] 3.45% | outcome [16] | outcome [17] | outcome [18]

O=[N+]([O-])c1c(Cl)cc(Cl)cc1Cl
inactive: Potency [1] > 92 µM | Potency [2] > 92 µM | Potency [3] > 92 µM | Potency [4] > 92 µM | Potency [5] > 92 µM | Potency [6] > 92 µM | outcome [7] | activity change, negative = cytotoxicity [8] 3.57% | Potency [9] | Potency [10] | Potency [11] | Potency [20] | Potency [13] | Potency [14] | caspase-3 activation [15] 0.558% | outcome [16] | outcome [17] | outcome [18] | outcome [19]

O=C1OC(=O)c2c(Cl)c(Cl)c(Cl)c(Cl)c21
inactive: Potency [1] > 92 µM | Potency [2] > 92 µM | Potency [3] > 92 µM | Potency [4] > 92 µM | Potency [5] > 92 µM | Potency [6] > 92 µM | outcome [7] | activity change, negative = cytotoxicity [8] 4.39% | Potency [9] | Potency [10] | Potency [11] | Potency [12] | outcome [16] | outcome [17] | outcome [18] | outcome [19]

Cc1ccccc1C=O
inactive: Potency [1] > 92 µM | Potency [2] > 92 µM | Potency [3] > 92 µM | Potency [4] > 92 µM | Potency [5] > 92 µM | Potency [6] > 92 µM | outcome [7] | activity change, negative = cytotoxicity [8] 2.15% | Potency [9] | Potency [10] | Potency [11] | Potency [20] | Potency [13] | Potency [14] | caspase-3 activation [15] 0.742% | outcome [16] | outcome [17] | outcome [18] | outcome [19]

Cc1ccc2ccccc2c1[N+](=O)[O-]
inactive: Potency [1] > 92 µM | Potency [2] > 92 µM | Potency [3] > 92 µM | Potency [4] > 92 µM | Potency [5] > 92 µM | Potency [6] > 92 µM | outcome [7] | activity change, negative = cytotoxicity [8] -10.2% | Potency [9] | Potency [10] | Potency [11] | Potency [12] | Potency [13] | Potency [14] | caspase-3 activation [15] -0.271% | outcome [16] | outcome [17] | outcome [18]

Cc1cc(C)cc(O)c1
inactive: Potency [1] > 92 µM | Potency [2] > 92 µM | Potency [3] > 92 µM | Potency [4] > 92 µM | Potency [5] > 92 µM | Potency [6] > 92 µM | outcome [7] | activity change, negative = cytotoxicity [8] -1.73% | Potency [9] | Potency [10] | Potency [11] | Potency [12] | Potency [13] | Potency [14] | caspase-3 activation [15] 0.986% | outcome [16] | outcome [17] | outcome [18] | outcome [19]

OC/C(Br)=C(\Br)CO
inactive: Potency [1] > 92 µM | Potency [2] > 92 µM | Potency [3] > 92 µM | Potency [4] > 92 µM | Potency [5] > 92 µM | Potency [6] > 92 µM | outcome [7] | activity change, negative = cytotoxicity [8] -4.76% | Potency [9] | Potency [10] | Potency [11] | Potency [12] | Potency [13] | Potency [14] | caspase-3 activation [15] 3.75% | outcome [16] | outcome [17] | outcome [18] | outcome [19]
